LAP4 TOR yeast = modulators of TOR pathway LAP4-GFP in S. cerevisiae. S. cerevisiae LAP4-GFP multiplex, flow cytometry GFP, 3 h; median GFP as percent of DMSO wells. GFP response vs DMSO, % at 10 µM. actives 0.34% (n = 320,000);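 active means GFP response vs DMSO above a set limit, about the screen mean plus 3 SD, cut at about 150% in these data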
CIT2 TOR yeast = alters CIT2-GFP fluorescence in TOR pathway yeast screen | S. cerevisiae CIT2-GFP strain, flow cytometry, 3 h; 100 means same as DMSO wells | GFP response vs DMSO, % at 10 µM | actives 0.065% (n = 320,000) | AID 2029;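 active means GFP response relative to DMSO above a set limit, near the screen mean plus 3 SD, cut at about 150% in these data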;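 further: ratio of well median GFP fluorescence to mean of DMSO wells on the plate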
MEP2-GFP yeast = modulators of TOR pathway MEP2-GFP in S. cerevisiae; S. cerevisiae MEP2-GFP strain, flow cytometry GFP, 3 h; 100% = DMSO control level; GFP response vs DMSO, % at 10 µM; actives 0.51% (n = 330,000); AID 2016;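 active means GFP response versus DMSO above a set limit, roughly screen mean plus 3 SD, cut at about 180% in these data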;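 further: median GFP fluorescence of the barcode-gated MEP2-GFP cells per well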
AGP1-GFP MLPCN = modulators of TOR pathway AGP1-GFP in S. cerevisiae; S. cerevisiae AGP1-GFP multiplex flow cytometry, 3 h; GFP as percent of DMSO wells; GFP response vs DMSO, % at 10 µM; actives 0.02% (n = 320,000); AID 2066;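 active means GFP response relative to DMSO above a set limit, near screen average plus 3 SD, cut at about 150% in these data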;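 further: median GFP channel fluorescence of the gated AGP1 strain per well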
RPL19A TOR yeast = modulators of TOR pathway RPL19A-GFP in S. cerevisiae; S. cerevisiae RPL19A-GFP strain, flow cytometry, 3 h; hits give low values; percent response vs DMSO, % at 10 µM; actives 0.3% (n = 330,000); AID 2025;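 active means percent response vs DMSO below 50%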;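 further: median channel GFP fluorescence of the barcoded RPL19A-GFP strain; ratio of sample median GFP to plate DMSO average so 100% = DMSO; lower means less RPL19A-GFP as with rapamycin TOR inhibition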
Efflux pump inh = inhibitors of Candida antifungal efflux pumps expressed in yeast | S. cerevisiae Candida pump triplex, Nile Red efflux | inhibition, % at 10 µM | actives 0.44% (n = 330,000) | AID 485275;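 active means plate passing quality check with inhibition over a set limit, or well fluorescence over plate mean plus 4 SD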;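 further: Nile Red retained in pooled yeast measured as flow cytometry median fluorescence; 0% = buffer negative control and 100% = Enniatin B positive control; higher means more Nile Red kept so more efflux inhibition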
Cmpd fluor yeast = compound fluorescence in yeast efflux pump counter-screen; shares compounds with Efflux pump inh; AID 588517; actives 4% (n = 1,700); fluorescence ratio to DMSO, % at 10 µM; S. cerevisiae AD/pABC3, flow cytometry;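 active means fluorescence ratio to DMSO above its plate's cutoff, the plate mean ratio plus 5 SD, cut at about 210% in these data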;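 further: unstained yeast with no Nile Red so the signal is compound autofluorescence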
CaMdr1 efflux inh = Candida Mdr1 efflux pump inhibition; actives 1% (n = 1,700); AID 588518; shares compounds with Efflux pump inh; inhibition, % at 10 µM; S. cerevisiae AD/CaMDR1, Nile Red efflux, flow cytometry; in the data active means inhibition above about 26%;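 further: 0% = DMSO vehicle and 100% = reference inhibitor; higher means more Nile Red retained so more efflux inhibition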
Cdr2 pump inh = inhibitors of Candida albicans Cdr2 efflux pump; actives 4% (n = 1,700); shares compounds with Efflux pump inh; S. cerevisiae AD/CaCDR2, Nile Red retention, flow cytometry; AID 588520; Nile Red retention ratio vs DMSO, % at 10 µM; in the data active means Nile Red retention ratio vs DMSO above about 190%;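 further: higher ratio means more blocking of Cdr2 efflux of the dye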
Cdr1 pump inh = inhibitors of Candida albicans Cdr1 efflux pump. shares compounds with Efflux pump inh. S. cerevisiae AD/CaCDR1, Nile Red efflux, flow cytometry. inhibition, % at 10 µM. actives 1% (n = 1,700). AID 588522;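 active means inhibition above the screen-wide mean plus twice its standard deviation, cut at about 32% in these data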
* marks the source's active call; other numbers are inactive results; nt = not tested or not shown; + = active, no number. Most compounds without a hit are left out; they make up all but 1.3% or so of the library.

SMILES | LAP4 TOR yeast | CIT2 TOR yeast | MEP2-GFP yeast | AGP1-GFP MLPCN | RPL19A TOR yeast | Efflux pump inh | Cmpd fluor yeast | CaMdr1 efflux inh | Cdr2 pump inh | Cdr1 pump inh
COc1ccc(-c2cc(C(=O)O)c3ccccc3n2)c(OC)c1 | 98.3 | 106.1 | 100.6 | 102.2 | 99.4 | -0.1 | nt | nt | nt | nt
COc1cc(OC)cc(C(=O)N/N=C/c2ccc(OC)c(COc3ccc4ccccc4c3)c2)c1 | 116.5 | 110.0 | 119.3 | 115.3 | 116.8 | 0.6* | 106.2 | 0.0 | 112.2 | 0.1
COc1ccc(/C=C/C(=O)Nc2cc(S(=O)(=O)N3CCCCC3)ccc2N2CCCCC2)cc1OC | 93.4 | 111.6 | 102.7 | 106.2 | 103.2 | 0.0 | nt | nt | nt | nt
O=C(NCC(=O)N1CCOCC1)c1ccc(Cl)cc1 | 102.3 | 97.0 | 99.1 | 108.6 | 91.8 | 0.0 | nt | nt | nt | nt
Cc1ccc(Nc2nc(-c3sc(N)nc3C)cs2)cc1 | 94.0 | 96.7 | 98.0 | 97.8 | 101.2 | 0.0 | nt | nt | nt | nt
CCCSc1cc(N2CCN(C)CC2)nc(-c2ccc(OC)cc2)n1 | 142.5 | 101.8 | 129.8 | 104.3 | 93.2 | 0.7 | 82.2 | -0.1 | 89.0 | -0.1
COc1ccc(/C=C(\C#N)C(=O)Nc2cc(S(=O)(=O)N3CCCCC3)ccc2N2CCCCC2)cc1 | 97.6 | 102.2 | 106.1 | 100.1 | 101.8 | 0.5* | 126.1 | -0.2 | 114.1 | 0.3
COc1ccccc1NS(=O)(=O)c1ccc(C)c(C(=O)NCCCN2CCCC2=O)c1 | 107.8 | 93.6 | 102.6 | 99.5 | 96.8 | 0.1 | nt | nt | nt | nt
Cc1ccc2nc(-c3ccc(NC(=O)CCS(=O)(=O)c4ccccc4)cc3)sc2c1 | 88.4 | 96.3 | 100.8 | 89.0 | 98.7 | 0.5* | 112.4 | -0.1 | 114.4 | -0.1
Cc1cc(C)cc(OCC(=O)OCC(=O)Nc2cc(S(=O)(=O)N3CCOCC3)ccc2Cl)c1 | 103.4 | 104.4 | 109.8 | 100.1 | 95.6 | 0.2 | nt | nt | nt | nt
c1ccc(-c2nnnn2-c2ccccc2)cc1 | 90.8 | 104.3 | 106.7 | 101.3 | 105.2 | 0.0 | nt | nt | nt | nt
Cc1nnc2c(N(C)S(=O)(=O)c3ccccc3)nc3ccccc3n12 | 116.1 | 112.0 | 111.8 | 118.6 | 108.7 | 0.1 | nt | nt | nt | nt
C/C=C(\C)CN1CCN(c2ccc(C)cc2)CC1 | 100.5 | 98.8 | 100.3 | 94.5 | 91.7 | 0.4* | 99.8 | -0.2 | 91.4 | -0.1
CN1CCCC1CCNc1ccc2sc3ccccc3c(=O)c2c1 (configuration not stated) | 136.2 | 79.1 | 110.7 | 74.1 | 93.3 | 2.0* | 254.3* | 0.8 | 96.3 | 0.7
O=C(COC(=O)c1ccc(Cl)nc1)NC(=O)c1ccccc1 | 85.0 | 92.2 | 109.6 | 82.1 | 101.5 | 0.6* | 110.0 | 0.0 | 112.3 | 0.1
NC(=S)N/N=C/c1ccc2ccccc2c1 | 106.6 | 90.3 | 102.0 | 90.0 | 95.5 | 8.2* | 111.5 | 0.2 | 107.8 | 0.3
Cn1ncc(Cl)c1C(=O)Nc1sc2c(c1C(N)=O)CCC2 | 114.2 | 95.9 | 106.9 | 106.0 | 103.8 | 0.0 | 92.1 | -0.2 | 98.5 | 0.0
Cc1cc(NC(=O)CCC(=O)N(Cc2cccs2)C(C(=O)NC2CCCC2)c2ccccc2)no1 (configuration not stated) | 96.2 | 96.9 | 101.8 | 101.3 | 97.5 | 0.2 | 82.2 | 0.0 | 95.4 | -0.2
CCCCCN(C(=O)CCC(=O)OCC(=O)N1CCCCC1C)c1c(N)n(CCCC)c(=O)[nH]c1=O (configuration not stated) | 98.7 | 114.8 | 116.8 | 104.2 | 112.0 | 0.7 | nt | nt | nt | nt
CCCSc1cc(N2CCCC2)nc(-c2ccccc2)n1 | 85.2 | 83.1 | 91.0 | 87.5 | 88.4 | -0.1 | + | 0.5 | 127.0 | 0.0
CCC(C)Nc1nc(N)c([N+](=O)[O-])c(Nc2ccccc2OC)n1 (configuration not stated) | 114.8 | 94.7 | 93.7 | 94.3 | 96.1 | 0.1 | nt | nt | nt | nt
COc1ccc(C(=O)/C=C/c2ccc(O)cc2)c(O)c1C/C=C(\C)CCC=C(C)C | 105.7 | 102.9 | 104.5 | 104.3 | 108.2 | 1.3* | 108.6 | 0.2 | 116.0 | 0.4
N=C(N)SCC1=CCS(=O)(=O)C1 | 102.2 | 98.4 | 107.0 | 100.3 | 103.5 | 0.8* | 101.4 | -0.1 | 95.6 | -0.1
O=C(COC(=O)c1ccc(Cl)nc1)Nc1c(Cl)cccc1C(F)(F)F | 85.2 | 92.4 | 100.8 | 92.1 | 102.3 | 0.5* | 91.9 | -0.3 | 89.0 | -0.1
COc1ccc(CNC(=O)Cn2nc(C)n3cccc3c2=O)cc1 | 89.5 | 104.5 | 106.5 | 95.6 | 92.2 | -0.1 | nt | nt | nt | nt
SMILES | LAP4 TOR yeast | CIT2 TOR yeast | MEP2-GFP yeast | AGP1-GFP MLPCN | RPL19A TOR yeast | Efflux pump inh | Cmpd fluor yeast | CaMdr1 efflux inh | Cdr2 pump inh | Cdr1 pump inh
CCCN(CCC)C(=O)Cn1c(=O)n(CCCCCC(=O)Nc2ccccc2)c(=O)c2sccc21 | 96.4 | 102.8 | 88.3 | 99.3 | 98.9 | 18.9* | 104.0 | -0.1 | 96.5 | 0.0
COC(=O)N/N=C/c1ccc(OS(=O)(=O)c2ccc(C)cc2)c(OC)c1 | 106.6 | 101.5 | 97.4 | 100.9 | 99.4 | -0.1 | nt | nt | nt | nt
COc1ccc(OC)c(-c2csc(NC(=O)CN3C(=O)C4CCCCC4C3=O)n2)c1 (configuration not stated) | 94.7 | 97.2 | 101.5 | 94.8 | 103.3 | 0.4* | 103.4 | -0.1 | 82.4 | -0.1
Cc1ccc(NC(=O)Nc2c(C)n(C)n(-c3ccccc3)c2=O)cc1 | 98.4 | 115.0 | 119.5 | 98.0 | 108.8 | 0.0 | nt | nt | nt | nt
Cc1ccccc1S(=O)(=O)Nc1nc2ccccc2nc1N1CCc2ccccc2C1 | 91.3 | 90.5 | 102.9 | 99.3 | 103.4 | 7.5* | 93.5 | -0.2 | 100.7 | -0.1
O=C(/C=C/c1ccccc1Cl)NCCc1ccccc1 | 110.5 | 78.7 | 102.2 | 96.6 | 97.4 | 3.3* | 101.8 | -0.2 | 112.0 | 0.1
Cc1ccc(NC(=O)COc2ccc(N(C)S(=O)(=O)c3ccc(F)cc3)cc2)cc1 | 96.7 | 93.8 | 93.1 | 90.9 | 92.1 | 0.8* | 86.5 | 0.1 | 103.8 | -0.4
CCc1cc2c(-c3ccccc3)cc(=O)oc2c(CN2CCOCC2)c1O | 102.9 | 104.3 | 108.3 | 100.9 | 97.0 | 0.8* | 105.8 | 0.2 | 118.2 | 0.1
Oc1[nH]c2ccccc2c1/C=N/N1CCCCC1 | 98.1 | 88.9 | 101.2 | 99.8 | 100.9 | 6.7* | 102.2 | 0.0 | 98.1 | 0.0

Assay outcomes from PubChem BioAssay.
